About 83,000 compounds went through this panel and 20% of them were active in at least one assay; those are over-represented in the sample as a whole.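 For each line, cells grew in 96-well plates with the test compound present at a single concentration for 48 hours.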 Values without a mark were called inactive. Active and inactive are the calls of the source. How the source made its calls: active means growth percent below 10; inactive means the rest.
The compounds below were run on MDA-MB-468 breast (assay: NCI-60 one-dose screen, 48 h (100 = growth as untreated, 0 = no growth, -100 = all killed)). Conditions: 10 µM unless noted.

SMILES	growth
O=c1[nH]c2ccccc2n1C1CCN(CCCC(c2ccc(F)cc2)c2ccc(F)cc2)CC1	33%
CCC(=O)Nc1ccc(Cl)c(Cl)c1	101%
COc1cc(C2CC(=O)Nc3nc(N)[se]c32)c(OC)c2c1OCO2 (stereo not given)	109%
C[C@]12CCc3sc(-c4cccc(F)c4)nc3C1=CC[C@@H]1[C@@H]2CC[C@]2(C)C(=O)CC[C@@H]12	29.2%
Cn1cnnc1[S-].[Au+].c1ccc([PH+](c2ccccc2)c2ccccc2)cc1	-49.1% (active)
O=Cc1cn(Cc2ccccc2)c2ccccc12	2.33% (active)
Fc1c[c-]c(-c2ccccn2)c(F)c1.[CH3-].[Pt+2].c1ccc([PH+](c2ccccc2)c2ccccn2)cc1	-21.7% (active)
O=[N+]([O-])c1ccc(N(CCO)CCO)c2c1no[n+]2[O-]	2.96% (active)
CN1CCN(c2ccc([N+](=O)[O-])c3no[n+]([O-])c23)CC1	-70.3% (active)
Cc1ccc(C[As+](c2ccccc2)(c2ccccc2)c2ccccc2)cc1	-24.3% (active)
COC(=O)[C@@]1(O)C[C@H]2O[C@]1(C)n1c3ccccc3c3c4c(c5c6ccccc6n2c5c31)C(=O)NC4	-72.4% (active)
[O-][n+]1ccccc1S	85.2%
[Cl][Sn]([c]1ccccc1)([c]1ccccc1)[c]1ccccc1	-75% (active)
ClC1=C(Cl)C(Cl)(C2(Cl)C(Cl)=C(Cl)C(Cl)=C2Cl)C(Cl)=C1Cl	-59.2% (active)
CC1=C[C@H]2O[C@@H]3C[C@H]4OC(=O)/C=C\C=C\[C@H]([C@@H](C)O)OCC/C(C)=C/C(=O)OC[C@@]2(CC1)[C@]4(C)[C@]31CO1	-63.8% (active)
Cc1cc(N(CCCl)CCCl)ccc1C=Nc1ccc(-c2csc(-c3ccccc3)n2)cc1	3.69% (active)
O=C1NC(=O)C(=Cc2cn(C(=O)c3ccccc3)c3ccccc23)C(=O)N1	101%
O=P(O)(Nc1ccccc1)Nc1ccccc1	90.2%
c1ccc(Nc2nc(-c3ccccc3)c[se]2)cc1	49.8%
COC(=O)[C@@H](C[C@H](Cc1ccccc1)NC(=O)c1csc([C@@H](C[C@H](C(C)C)N(C)C(=O)[C@@H](NC(=O)[C@H]2CCCCN2C)C(C)C)OC(C)=O)n1)NC(=O)OCc1ccccc1	16.5% [9.5 µM]

SMILES	growth
Nc1ccc(OCCNS(=O)(=O)c2cccc(S(=O)(=O)F)c2)c(Cl)c1	94.6%
CCC1(C(C)C)C(=O)NC(=S)NC1=O	89.9%
CCCCN(CCCC)CC(O)c1ccccc1 (stereo not given)	116%
COC(=O)[C@@H](C)C[C@H](Cc1ccccc1)NC(=O)c1nc([C@@H](C[C@H](C(C)C)N(C)C(=O)[C@@H](NC(=O)[C@H]2CC(=O)CCN2C)C(C)C)OC(C)=O)sc1C(C)C	7.54% (active)
O=C1C(=Cc2cn(Cc3ccccc3)c3ccccc23)C(=O)N(Cc2ccccc2)C(=O)N1Cc1ccccc1	-71.8% (active)
CCn1cnc2c(Nc3cccc(Cl)c3)nc(N[C@@H]3CCCC[C@@H]3N)nc21	-22% (active)
Nc1c(Br)cc2c3c(cccc13)-c1ccccc1-2	3.54% (active)
CC[C@H](C)[C@H](NC(=O)N[C@@H](C)c1ccccc1)C(=O)N(C)[C@H](C[C@@H](OC(C)=O)c1nc(C(=O)N[C@@H](Cc2ccccc2)C[C@H](C)C(=O)OC)cs1)C(C)C	-0.266% (active)
O=[N+]([O-])/C=C\c1ccc(Cl)c(Cl)c1	12.4%
COC(=O)CC12CC(NC(=O)c3csc([C@@H](C[C@H](C(C)C)N(C)C(=O)[C@@H](NC(=O)[C@H]4CCCCN4C)C(C)C)OC(C)=O)n3)(C1)C2	38.6%
CN(C)C(=O)Oc1ccc(Br)cc1	98.6%
C#Cc1cccc(Nc2nc(Cl)nc3cc(NC(=O)CF)ccc23)c1	61.5%
C=CC[PH+](c1ccccc1)c1ccccc1.C=CC[PH+](c1ccccc1)c1ccccc1.[Cl][Pt][Cl]	-20.5% (active)
CN1CCN(c2ccc(Cl)cc2)CC1	71.1%
CCN1C(=O)CC(=O)N(CC)C1=S	93.1%
C=C=[CH][Sn]([c]1ccccc1)([c]1ccccc1)[c]1ccccc1	-66.5% (active)
CC1=C2[C@@H](CC1)[C@]1(C)O[C@@](C(C)C)(C[C@H]1O)[C@H]2OC(=O)C1CC1c1ccccc1 (stereo not given in full)	94.6%
COc1cc(C=Nc2cc(Cl)cc(Cl)c2)ccc1N(CCCl)CCCl	36.3%
O=CC1(c2ccccc2)CCN(Cc2ccccc2)CC1	103%
COC(=O)C12CC(NC(=O)c3csc([C@@H](C[C@H](C(C)C)N(C)C(=O)[C@@H](NC(=O)[C@H]4CCCCN4C)C(C)C)OC(C)=O)n3)(C1)C2	42.5%

Source: PubChem BioAssay (NCI)
